Experimental data published in ChEMBL document CHEMBL3988442, “University of Dundee, Small-Polar-MMV Screening Library” (2021).

target: AMP-activated protein kinase, AMPK (Homo sapiens) (UniProt P54646+O43741+P54619+Q9UGJ0+Q9Y478+Q13131+Q9UGI9); assay: AMP-dependent Kinase enzyme assay. An in vitro enzyme assay that detects ADP turnover that is directly proportional to AMPK activity. This uses naive AMPK that is activated during the assay with MK-8722; type: functional; design: scale not given: direction of the effect not stated beside the values; settings: 30 µM

Structure (SMILES)	Percent Effect [%]
O=C(Cc1ccc(Cl)cc1)N[C@@H]1CCC[C@@H](O)[C@@H]1O	22.5
Cc1ncoc1C(=O)N1CCOC(Cc2ccccc2)C1 (stereo not given)	8.13
CSCC(=O)N(C)Cc1noc(-c2ccccc2)n1	6.32
CNC(=O)c1sc2ncccc2c1C1CCN(C(=O)CCOC)C1 (stereo not given)	21.5
N#Cc1ccc(CN(CC(N)=O)Cc2cccc(F)c2)cc1	-6
O=C(CCNCc1cccc2c1OCCCO2)NC1CCCC1	-8.82
CC1C(=O)NCCN1CCOc1ccc(C#N)cc1 (stereo not given)	3.66
COCCN(CCOC)C(=O)c1cnn(C)c1C	-3.12
CCN(C)S(=O)(=O)N[C@H]1CN(c2ccc(F)cn2)C[C@@H]1C(C)C	-6.05
CCc1cc(NCCCNS(C)(=O)=O)nc(-c2ccccn2)n1	-7.82
O=C(NCC(O)c1cccc(F)c1)C1CCN(C2CCCCC2)CC1 (stereo not given)	-10
COc1ncccc1-c1cc(C(=O)NC2CC2)ccn1	-1.79
Cc1cc(C[S+]([O-])Cc2ccccc2C)no1 (stereo not given)	5.62
Cc1ccc2[nH]c(CNC(=O)C3CC4(CCNCC4)CN3C)nc2c1C (stereo not given)	-16.1
O=C1CN([C@@H]2CC[C@@H](NS(=O)(=O)c3ccccc3F)[C@H]2O)CCN1	-4.46
Cc1nn(C)c(C)c1C1COCCN1C(=O)NC1CC1 (stereo not given)	-1.36
COCCN(CCOC)c1nc2c(s1)c(C)nn2C	0.796
CSC1(CNC(=O)N(C)Cc2ccc(C)s2)CCOCC1	-2.72
Cc1cccc2nc(CN3CCC(N4CCN(C)C4=O)CC3)cn12	6.81
Cc1ccc(C(C(=O)NC(C)(C)CN2CCCC2)N(C)C)cc1 (stereo not given)	-22.5

Structure (SMILES)	Percent Effect [%]
O=C(C1CCOC1)N1CCN(CC2CC2)c2ccccc21 (stereo not given)	5.43
Cn1cc(S(=O)(=O)NCCc2ccsc2)cn1	13.7
CCC[C@H]1CN(S(=O)(=O)N(C)Cc2ccccc2)C[C@@H]1N	-0.364
CC(CC(F)(F)F)NCc1ccccc1-n1ccnc1 (stereo not given)	-3.96
Cc1ccc(CNCc2nccn2C)c(OCC2CC2)c1	3.02
CCC1CCCCN1C(=O)Cn1cnc(C#N)n1 (stereo not given)	-0.907
CC(=O)NCCNC(=O)c1cc(COc2ccccc2)[nH]n1	14.5
O=C(NCc1cccnc1N1CCCC(O)C1)c1ccc2[nH]nnc2c1 (stereo not given)	-3.08
O=C(NCc1ccccn1)c1cc2n(n1)CCNC2	11.8
CC(O)CN1CCN(Cc2coc(-c3ccccc3)n2)CC1 (stereo not given)	-7.2
O=C(COc1ccc(Cl)cc1)NCc1nncn1C1CC1	-8.68
CC(C)(C)C(NC(=O)CCS(C)(=O)=O)c1ccc(F)cc1F (stereo not given)	0.0332
Cc1ncsc1C(=O)NCCN1CCCCCC1=O	-13.5
O=C1NCCCCC1NC(=O)N1CCCc2cc(F)ccc21 (stereo not given)	6.88
Fc1ccc(OCCCNC2=NCCN2)cc1	-0.85
O=C(CCOc1ccccc1F)N1CCOCC1	-12.5
CCc1ccsc1C(=O)NC(C#N)CC(C)C (stereo not given)	-7.05
CCc1oc(C(=O)NC(C)Cc2cnccn2)cc1CN1CCCC1 (stereo not given)	0.442
CS(=O)(=O)N1CCC(CNc2c(Cl)cccc2C#N)CC1	7.5
CC(C)C(NC(=O)C1CCCC1)c1cc(O)nc(-c2cccnc2)n1 (stereo not given)	0.00151
